Test results as given in PubChem BioAssay AID623870 (Broad Institute, 2012).
The campaign covered roughly 390,000 compounds. About 2,600 (0.67%) were called active.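 The calls were made as follows: active = mean inhibition of replicates at least 50% and at least half of replicates each reaching 50%; inconclusive = half or more replicates reach 50% but mean below 50%; inactive = the rest.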 The sample as a whole holds a higher share of actives than the screen did.

target: Transforming acidic coiled-coil-containing protein 3 (Homo sapiens) (UniProt Q9Y6A5); experiment: disruptors of ARNT/TACC3 protein interaction, primary screen, biochemical, AlphaScreen, single concentration (AID 623870); details: AlphaScreen His-ARNT PAS-B/GST-TACC3 binding, luminescence; at 9.99 µM; stronger effect = higher value; TACC3 fragment carries E629A point mutation;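 also: 0% = complete ARNT plus TACC3 wells and 100% = ARNT alone without TACC3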

Row | SMILES | inhibition
1 | COC(=O)C[C@H]1C[C@H]2c3cc(NC(=O)NC4CCCCC4)ccc3O[C@H]2[C@H](CO)O1 | -2.98% (inactive)
2 | CCCN(C)C[C@H]1Oc2ncc(C#CCOC)cc2C(=O)N([C@@H](C)CO)C[C@H]1C | -7.68% (inactive)
3 | C/C(=N/NC(=O)CSc1ccccn1)c1ccc([N+](=O)[O-])cc1 | -1.61% (inactive)
4 | N#CC1=C(N)Oc2c(sc3ccccc23)C1c1ccco1 (stereo unspecified) | 34.5% (inactive)
5 | CN1CCN(C(=O)C[C@H]2CC[C@H]3[C@H](COc4ccc(NC(=O)C5CC5)cc4C(=O)N3C)O2)CC1 | -1.07% (inactive)
6 | C[C@H](CO)N1C[C@H](C)[C@@H](CN(C)Cc2ccc(-c3ccccc3)cc2)Oc2ccc(NC(=O)CCCN(C)C)cc2CC1=O | 31.9% (inactive)
7 | Cc1ccccc1CSc1nnc(-c2ccccn2)n1N | 54.4% (active)
8 | CC(C)c1ccc(Cc2nnc(NCCCO)[nH]c2=O)cc1 | -6.28% (inactive)
9 | O=c1nc(N/N=C/c2ccco2)cn[nH]1 | 5.23% (inactive)
10 | O=C(C[C@@H]1C=C[C@@H](NC(=O)c2ccccc2)[C@H](CO)O1)NCCc1ccncc1 | -9.84% (inactive)
11 | O=C(COC(=O)c1ccc(Br)o1)NC12CC3CC(CC(C3)C1)C2 | 6.24% (inactive)
12 | CCOC(=O)N1CCN(C(=O)C(C)NC(=O)c2ccco2)CC1 (stereo unspecified) | -22% (inactive)
13 | Cc1ccc(NC(=O)CSc2nnc(CNC(=O)c3ccccc3F)o2)cc1Cl | 2.2% (inactive)
14 | CC1CCN(S(=O)(=O)c2nnc(NC(=O)COc3ccccc3F)s2)CC1 | 31.3% (inactive)
15 | O=C(CSc1ccc(-c2ccccn2)nn1)Nc1ccccc1 | 58.5% (active)
16 | COCCNC(=O)Cn1cc(C(=O)c2cccs2)c2ccccc21 | -1.09% (active)
17 | COc1ccccc1Nc1nc(N)nc(CN(C)C2CCCCC2)n1 | 54% (active)
18 | O=C(Cc1ccncc1)NCC[C@H]1CC[C@@H](NC(=O)Nc2ccc(Cl)cc2)[C@@H](CO)O1 | 13.7% (inactive)
19 | CSc1cccc(NC(=S)N(C(C)C)C(C)c2ccccn2)c1 (stereo unspecified) | 19% (inactive)
20 | CN(C(=O)c1ccccc1)c1nccnc1C#N | 48.5% (active)
21 | COc1ccc(NC(=O)O[C@@H](c2ccc(OCCO)cc2)[C@@H](C)CCO)cc1 | -10.6% (inactive)
22 | Oc1ccc(N=Nc2nccs2)c(O)c1 | 80.9% (active)
23 | CC1=NNC(=O)C1CCC(=O)N/N=C\c1cccc(Cl)c1 (stereo unspecified) | 4.23% (inactive)
24 | CCCN(C)C[C@@H]1OCCCC[C@@H](C)Oc2ccc(NS(=O)(=O)c3c(C)noc3C)cc2C(=O)N([C@H](C)CO)C[C@@H]1C | -10.1% (inactive)

Row | SMILES | inhibition
25 | C[C@H]1CN([C@@H](C)CO)C(=O)Cc2cc(NC(=O)CCC(F)(F)F)ccc2O[C@H]1CN(C)C(=O)NC1CCCCC1 | -6.06% (inactive)
26 | O=C(O)c1ccc(/C=N/Nc2nc(N3CCCCC3)nc(N3CCCCC3)n2)cc1 | 45% (active)
27 | O=C(NCCN1C(=O)C2C3C=CC(C3)C2C1=O)Nc1ccccn1 (stereo unspecified) | 0.008% (inactive)
28 | O=C(C[C@H]1C[C@H]2c3cc(NC(=O)Nc4ccccc4F)ccc3O[C@H]2[C@H](CO)O1)NCc1ccccn1 | -10.9% (inactive)
29 | O=C(C[C@@H]1C[C@@H]2c3cc(NS(=O)(=O)c4ccc(F)cc4)ccc3O[C@@H]2[C@H](CO)O1)NCc1ccccc1F | -1.77% (inactive)
30 | CCOC(=O)C1CCN(C(=O)C2CCN(S(=O)(=O)c3c(C)noc3C)CC2)CC1 | 46.8% (active)
31 | Cc1ccc(NC(=O)CNCc2ccccn2)cc1S(=O)(=O)N(C)C | 71% (active)
32 | CC(C)NC(=O)Nc1ccc2c(c1)C(=O)N([C@H](C)CO)C[C@H](C)[C@@H](CN(C)S(=O)(=O)c1ccc(F)cc1)OCCCC[C@H](C)O2 | -7.08% (inactive)
33 | Fc1ccc(-c2ccc(CNCc3ccccn3)o2)cc1Cl | 59.1% (active)
34 | NS(=O)(=O)c1ccc(CNC(=O)c2cnccn2)cc1 | 6.45% (inactive)
35 | CCCC(=O)Nc1ccc2c(c1)OC[C@H](C)N(CCC)C[C@@H](C)[C@@H](OC)CN(C)C2=O | 1.16% (inactive)
36 | O=C(Nc1nncs1)c1cccc(S(=O)(=O)N2CCCCC2)c1 | -5.27% (inactive)
37 | CCc1cc(=O)oc2c(C)c(OCC(=O)NCCN3CCOCC3)ccc12 | -0.887% (inactive)
38 | CCOC(=O)c1ccc(NC(=O)C2CC(=O)Nc3nc4ccccc4n32)cc1 (stereo unspecified) | 1.15% (inactive)
39 | CCCc1cc(=O)oc2c(C)c(O)c(CN3CCCCC3)cc12 | 0.049% (inactive)
40 | COc1cc(SC#N)ccc1N=Cc1c(C)[nH]n(-c2ccc(C)cc2)c1=O | 2.45% (inactive)
41 | COc1cc(C2C(C#N)=C(N)Oc3n[nH]c(-c4ccccn4)c32)cc(OC)c1OC (stereo unspecified) | 71.4% (active)
42 | COC(=O)[C@@H]1CCCN1C(=O)c1cc(COc2cccc3cccnc23)on1 | 6.38% (inactive)
43 | O=C(OCC(=O)c1cccs1)c1ccc([N+](=O)[O-])o1 | -2.19% (inactive)
44 | Cc1noc(C)c1NC(=O)Nc1ccc2c(c1)C(=O)N([C@@H](C)CO)C[C@H](C)[C@H](CN(C)S(=O)(=O)c1cn(C)cn1)OCCCC[C@@H](C)O2 | -9.38% (inactive)
45 | O=C(NC1CCCC1)[C@H]1[C@H](CO)[C@H]2Cn3c(ccc(-c4ccccc4F)c3=O)[C@@H]1N2C(=O)CC1CC1 | -1.58% (inactive)
46 | CCCNC(=O)C[C@H]1C[C@@H]2c3cc(NC(=O)C4CCOCC4)ccc3O[C@@H]2[C@@H](CO)O1 | -13.8% (inactive)
47 | Cc1ccccc1Nc1nc(N)nc(CN2CCN(c3ccccn3)CC2)n1 | 86% (active)
48 | Cn1c(SCC(=O)C(C)(C)C)nnc1-c1ccccn1 | 13.6% (inactive)

Row | SMILES | inhibition
49 | CC(C)CC#Cc1cnc2c(c1)C(=O)N([C@H](C)CO)C[C@H](C)[C@H](CN(C)C(=O)Nc1ccccc1F)O2 | -1.64% (inactive)
50 | Cc1noc(C)c1NC(=O)Nc1ccc2c(c1)C(=O)N([C@H](C)CO)C[C@H](C)[C@H](CN(C)Cc1ccc(C(=O)O)cc1)OCCCC[C@H](C)O2 | -1.31% (inactive)
51 | O=C(C[C@H]1CC[C@@H](NC(=O)Cc2cccnc2)[C@H](CO)O1)Nc1ccc(-c2ccccc2)cc1 | -7.46% (inactive)
52 | CCC(=O)N(C)C[C@H]1Oc2cc(C#CCOC)ccc2S(=O)(=O)N([C@H](C)CO)C[C@H]1C | 1.93% (inactive)
53 | Cc1cccc(-n2cnc(C(=O)Nc3cccnc3)c2)n1 | -3.7% (inactive)
54 | CNC[C@H]1Oc2cc(C#Cc3ccccc3)ccc2S(=O)(=O)N([C@@H](C)CO)C[C@@H]1C | 21.9% (inactive)
55 | CO[C@@H]1CN(C)C(=O)c2cc(NS(=O)(=O)Cc3ccccc3)ccc2OC[C@H](C)NC[C@H]1C | 1.43% (inactive)
56 | O=C(C[C@H]1CC[C@H](NC(=O)C2CCC2)[C@@H](CO)O1)NCCCN1CCOCC1 | 0.473% (inactive)
57 | COc1ccc(-n2c(O)c(C=NCC(c3ccco3)N3CCCC3)c3ccccc3c2=O)cc1OC (stereo unspecified) | 5.52% (inactive)
58 | COc1ccc(S(=O)(=O)N2CCCCN3[C@H](CO)[C@H](c4ccc(C5=CCCCC5)cc4)[C@@H]3C2)cc1 | -0.894% (inactive)
59 | Cc1cc(C)nc(N2C(=O)CC(Cc3ccccc3)C2=O)n1 (stereo unspecified) | -0.771% (inactive)
60 | CC=Cc1ccc2n(c1=O)C[C@@H]1[C@@H](CO)[C@H](C(=O)NCC)[C@H]2N1CCC(F)(F)F (mixture of isomers) | -2.83% (inactive)
61 | Cc1c(NC(=O)CN2C(=O)C(=O)N(Cc3ccccc3)C2=O)c(=O)n(-c2ccccc2)n1C | 0.167% (inactive)
62 | CC(=O)N1[C@@H](CO)[C@H](c2ccccc2)[C@@H]1CN(C)C(=O)CN1CCOCC1 | -11.7% (inactive)
63 | Cn1c(N)c(C(=O)COC(=O)COc2ccc(Cl)cc2)c(=O)n(C)c1=O | 2.04% (inactive)
64 | Cc1ccc(S(=O)(=O)N(C)C[C@@H]2OCCCC[C@@H](C)Oc3ccc(NC(=O)C4CCCCC4)cc3C(=O)N([C@H](C)CO)C[C@H]2C)cc1 | -8.72% (inactive)
65 | CCN(/N=C/c1ccccc1)c1cc(=O)n(C)c(=O)[nH]1 | 6.16% (active)
66 | CCSC1(SCC)N=C(N)C2(C#N)C(c3ccccc3)NC(C)=CC12C#N (stereo unspecified) | 48.6% (active)
67 | CC(=O)N1[C@@H](CO)[C@@H]2c3ccccc3N(S(=O)(=O)c3ccccc3)C[C@@H]21 | 4.39% (inactive)
68 | CCc1nnc(NC(=O)CCN(c2ccc(C)cc2)S(=O)(=O)c2ccccc2)s1 | 2% (inactive)
69 | COc1cc(C2C(C(=O)Nc3ccccc3OC)=C(C)Nc3ncnn32)ccc1O (stereo unspecified) | 7.59% (inactive)
70 | CCCc1[nH]nc2c1C(c1ccc(Br)s1)C(C#N)=C(N)O2 (stereo unspecified) | 3.43% (inactive)
71 | CO[C@@H]1CC[C@@H]2CCOc3ccc(C#N)cc3C(=O)N(C)C[C@H](c3ccccc3)CC(=O)N(C)C[C@H]1O2 | -7.48% (inactive)
